Results as given in PubChem BioAssay (EPA / NIEHS).
Records with an inconclusive call do not appear. Active and inactive are the calls of the source. The calls were made as follows: active = hit-call score of the fitted dose curve at least 0.9, where 1 is the maximum; inconclusive = response in the unintended direction; inactive = score below 0.9.

Key:
[1] = target: Serine/threonine-protein phosphatase PP1-alpha catalytic subunit (Homo sapiens) (UniProt P62136); test: NVS_ENZ_hPPP1CA: NovaScreen (NVS) Enzymatic Assay for human Protein Phosphatase 1 Aatalytic subunit Alpha (PPP1CA) (AID 2283200)
In short: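 Chemicals were first screened in duplicate at 25 uM, and those passing threshold (e.g. 30% inhibition) were run as concentration series to 50 uM. Cell-free recombinant protein, 1.33 h read, fluorescent substrate/product mobility-shift detection, normalised to DMSO.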

[2] = target: Tyrosine-protein phosphatase non-receptor type 12 (Homo sapiens) (UniProt Q05209); test: NVS_ENZ_hPTPN12: NovaScreen (NVS) Enzymatic Assay for human Protein Tyrosine Phosphatase Non-receptor Type 12 (PTPN12) (AID 2283204)
In short: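 Single-concentration duplicates (25 uM) preceded singleton concentration-response up to 50 uM for chemicals passing threshold. Cell-free recombinant PTPN12 activity was read 1.33 h after dosing via fluorescence after mobility-shift separation; loss of signal versus DMSO.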

[3] = target: Tyrosine-protein phosphatase non-receptor type 13 (Homo sapiens) (UniProt Q12923); test: NVS_ENZ_hPTPN13: NovaScreen (NVS) Enzymatic Assay for human Protein Tyrosine Phosphatase Non-receptor Type 13 (PTPN13) (AID 2283205)
In short: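 Screened first at a single 25 uM in duplicate; compounds passing the threshold (e.g. 30% inhibition) were rerun in concentration series, top 50 uM. Recombinant enzyme, fluorescent substrate, mobility-shift separation, 0.5 h read. Data fitted as inhibition relative to DMSO.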

[4] = target: Tyrosine-protein phosphatase non-receptor type 14 (Homo sapiens) (UniProt Q15678); test: NVS_ENZ_hPTPN14: NovaScreen (NVS) Enzymatic Assay for human Protein Tyrosine Phosphatase Non-receptor Type 14 (PTPN14) (AID 2283206)
In short: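 Fluorescent substrate turnover by recombinant human PTPN14 was measured 0.5 h after compound addition, with substrate and product separated by mobility shift. Single-point screening at 25 uM, then concentration-response up to 50 uM for chemicals meeting threshold (e.g., 30% inhibition).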

[5] = target: human Protein Tyrosine Phosphatase Receptor Type F (PTPRF), PTPRF (gene 5792) (UniProt P10586); test: NVS_ENZ_hPTPRF: NovaScreen (NVS) Enzymatic Assay for human Protein Tyrosine Phosphatase Receptor Type F (PTPRF) (AID 2283213)
In short: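 Cell-free fluorescence enzyme assay with recombinant protein and substrate; product separated by electrophoretic mobility shift. Read 1 h after dosing, single 25 uM duplicate screen, then concentration-response up to 50 uM; loss of signal vs DMSO.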

[6] = target: human Protein Tyrosine Phosphatase Non-receptor Type 9 (PTPN9), PTPN9 (gene 5780) (UniProt P43378); test: NVS_ENZ_hPTPN9: NovaScreen (NVS) Enzymatic Assay for human Protein Tyrosine Phosphatase Non-receptor Type 9 (PTPN9) (AID 2283209)
Protocol: NVS_ENZ_hPTPN9 is a biochemical, single-readout assay that uses extracted gene-proteins from SF9 in a cell-free assay. Measurements were taken 1.33 hours after chemical dosing in a 384-well plate.NVS_ENZ_hPTPN9 is one of one assay component(s) measured or calculated from the NVS_ENZ_hPTPN9 assay. It is designed to make measurements of enzyme activity, a form of enzyme reporter, as detected with fluorescence intensity signals by Fluorescence and electrophoretic mobility shift technology.Data from the assay component NVS_ENZ_hPTPN9 was analyzed into 1 assay endpoint. This assay endpoint, NVS_ENZ_hPTPN9, was analyzed in the positive analysis fitting direction relative to DMSO as the negative control and baseline of activity. Using a type of enzyme reporter, loss-of-signal activity can be used to understand changes in the enzymatic activity as they relate to the gene PTPN9. Furthermore, this assay endpoint can be referred to as a primary readout, because this assay has produced multiple assay endpoints where this one serves a enzymatic activity function. To generalize the intended target to other relatable targets, this assay endpoint is annotated to the phosphatase intended target family, where the subfamily is non-receptor tyrosine phosphatase. […]

[7] = target: human Tropomyosin Receptor Kinase A (TRKA), NTRK1 (gene 4914) (UniProt P04629); test: NVS_ENZ_hTrkA: NovaScreen (NVS) Enzymatic Assay for human Tropomyosin Receptor Kinase A (TRKA) (AID 2283224)
In short: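 Compounds were screened at 25 uM in duplicate, then concentration series to a 50 uM top for those meeting threshold (e.g. 30% inhibition). Enzyme was recombinant human TrkA, incubated 1 h. Product formation was quantified by fluorescence after mobility-shift separation.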

[8] = target: human Protein Tyrosine Phosphatase Receptor Type B (PTPRB), PTPRB (gene 5787) (UniProt P23467); test: NVS_ENZ_hPTPRB: NovaScreen (NVS) Enzymatic Assay for human Protein Tyrosine Phosphatase Receptor Type B (PTPRB) (AID 2283211)
In short: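 Recombinant human PTPRB with a fluorescent substrate, product separated by electrophoretic mobility shift; read 1 h after dosing. Primary screen in duplicate at 25 uM; actives then retested in concentration series; loss of signal versus DMSO.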

Chain of Tyrosine-protein phosphatase non-receptor type 13 (Homo sapiens) (Q12923 whole entry, looked up): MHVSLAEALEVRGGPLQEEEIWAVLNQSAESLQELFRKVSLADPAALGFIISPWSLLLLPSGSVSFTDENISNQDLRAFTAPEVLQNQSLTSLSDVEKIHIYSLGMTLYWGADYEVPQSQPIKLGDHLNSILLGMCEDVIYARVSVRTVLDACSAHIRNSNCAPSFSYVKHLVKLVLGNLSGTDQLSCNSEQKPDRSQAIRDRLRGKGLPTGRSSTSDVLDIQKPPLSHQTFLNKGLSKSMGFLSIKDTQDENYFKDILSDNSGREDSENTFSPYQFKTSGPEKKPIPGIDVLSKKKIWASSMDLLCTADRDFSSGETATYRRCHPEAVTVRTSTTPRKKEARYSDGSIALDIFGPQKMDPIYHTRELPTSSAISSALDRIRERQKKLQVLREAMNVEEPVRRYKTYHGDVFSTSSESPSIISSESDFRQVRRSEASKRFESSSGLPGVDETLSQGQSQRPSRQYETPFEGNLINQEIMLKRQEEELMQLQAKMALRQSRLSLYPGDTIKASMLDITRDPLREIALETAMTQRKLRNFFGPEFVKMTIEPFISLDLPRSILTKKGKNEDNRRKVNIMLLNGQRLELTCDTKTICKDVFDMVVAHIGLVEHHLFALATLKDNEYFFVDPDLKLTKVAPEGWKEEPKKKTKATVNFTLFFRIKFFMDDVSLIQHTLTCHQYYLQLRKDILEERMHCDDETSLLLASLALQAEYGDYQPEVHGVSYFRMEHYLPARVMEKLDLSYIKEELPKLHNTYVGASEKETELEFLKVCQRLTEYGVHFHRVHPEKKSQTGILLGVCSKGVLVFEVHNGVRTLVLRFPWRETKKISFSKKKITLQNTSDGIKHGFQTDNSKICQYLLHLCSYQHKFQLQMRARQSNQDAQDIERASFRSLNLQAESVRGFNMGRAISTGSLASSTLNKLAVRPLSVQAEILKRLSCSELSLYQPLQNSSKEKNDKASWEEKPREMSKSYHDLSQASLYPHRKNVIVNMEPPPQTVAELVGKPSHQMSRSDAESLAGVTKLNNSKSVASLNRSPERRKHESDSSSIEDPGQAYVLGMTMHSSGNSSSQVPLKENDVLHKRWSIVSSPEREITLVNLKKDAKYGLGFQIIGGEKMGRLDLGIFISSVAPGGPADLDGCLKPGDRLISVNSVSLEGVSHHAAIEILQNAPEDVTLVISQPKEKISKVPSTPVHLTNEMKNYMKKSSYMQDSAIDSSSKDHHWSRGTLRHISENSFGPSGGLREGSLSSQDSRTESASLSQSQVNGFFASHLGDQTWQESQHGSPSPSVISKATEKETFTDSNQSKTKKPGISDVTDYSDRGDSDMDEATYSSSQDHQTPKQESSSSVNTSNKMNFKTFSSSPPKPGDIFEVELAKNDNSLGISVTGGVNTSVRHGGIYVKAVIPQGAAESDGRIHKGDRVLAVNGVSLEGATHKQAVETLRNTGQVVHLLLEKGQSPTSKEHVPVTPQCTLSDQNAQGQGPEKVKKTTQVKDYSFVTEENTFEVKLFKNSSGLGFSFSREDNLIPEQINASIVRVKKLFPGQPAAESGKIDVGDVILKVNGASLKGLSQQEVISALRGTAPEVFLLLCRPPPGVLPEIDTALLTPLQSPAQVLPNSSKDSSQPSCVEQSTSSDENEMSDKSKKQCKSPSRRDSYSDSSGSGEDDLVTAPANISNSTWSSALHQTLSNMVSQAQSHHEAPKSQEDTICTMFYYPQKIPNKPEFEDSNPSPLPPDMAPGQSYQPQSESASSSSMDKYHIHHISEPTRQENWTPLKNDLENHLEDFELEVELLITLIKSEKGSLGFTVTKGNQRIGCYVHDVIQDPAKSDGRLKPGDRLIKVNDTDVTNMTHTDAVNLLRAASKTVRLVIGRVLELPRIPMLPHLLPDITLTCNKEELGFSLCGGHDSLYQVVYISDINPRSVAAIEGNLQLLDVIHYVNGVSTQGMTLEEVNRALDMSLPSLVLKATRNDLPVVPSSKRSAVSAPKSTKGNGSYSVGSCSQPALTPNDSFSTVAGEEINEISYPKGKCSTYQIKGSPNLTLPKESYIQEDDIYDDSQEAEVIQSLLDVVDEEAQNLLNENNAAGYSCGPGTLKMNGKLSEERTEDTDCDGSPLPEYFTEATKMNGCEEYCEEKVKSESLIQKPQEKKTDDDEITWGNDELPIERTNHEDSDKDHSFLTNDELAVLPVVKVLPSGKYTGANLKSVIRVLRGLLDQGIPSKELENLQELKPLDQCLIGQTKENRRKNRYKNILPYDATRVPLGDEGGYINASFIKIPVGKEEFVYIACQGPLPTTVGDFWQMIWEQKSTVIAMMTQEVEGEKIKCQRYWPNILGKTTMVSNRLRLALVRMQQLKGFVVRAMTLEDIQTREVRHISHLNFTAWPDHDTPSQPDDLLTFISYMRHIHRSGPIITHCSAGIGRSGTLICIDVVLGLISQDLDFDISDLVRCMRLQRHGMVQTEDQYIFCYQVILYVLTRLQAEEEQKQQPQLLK
Chain of Tyrosine-protein phosphatase non-receptor type 14 (Homo sapiens) (Q15678 whole entry, looked up): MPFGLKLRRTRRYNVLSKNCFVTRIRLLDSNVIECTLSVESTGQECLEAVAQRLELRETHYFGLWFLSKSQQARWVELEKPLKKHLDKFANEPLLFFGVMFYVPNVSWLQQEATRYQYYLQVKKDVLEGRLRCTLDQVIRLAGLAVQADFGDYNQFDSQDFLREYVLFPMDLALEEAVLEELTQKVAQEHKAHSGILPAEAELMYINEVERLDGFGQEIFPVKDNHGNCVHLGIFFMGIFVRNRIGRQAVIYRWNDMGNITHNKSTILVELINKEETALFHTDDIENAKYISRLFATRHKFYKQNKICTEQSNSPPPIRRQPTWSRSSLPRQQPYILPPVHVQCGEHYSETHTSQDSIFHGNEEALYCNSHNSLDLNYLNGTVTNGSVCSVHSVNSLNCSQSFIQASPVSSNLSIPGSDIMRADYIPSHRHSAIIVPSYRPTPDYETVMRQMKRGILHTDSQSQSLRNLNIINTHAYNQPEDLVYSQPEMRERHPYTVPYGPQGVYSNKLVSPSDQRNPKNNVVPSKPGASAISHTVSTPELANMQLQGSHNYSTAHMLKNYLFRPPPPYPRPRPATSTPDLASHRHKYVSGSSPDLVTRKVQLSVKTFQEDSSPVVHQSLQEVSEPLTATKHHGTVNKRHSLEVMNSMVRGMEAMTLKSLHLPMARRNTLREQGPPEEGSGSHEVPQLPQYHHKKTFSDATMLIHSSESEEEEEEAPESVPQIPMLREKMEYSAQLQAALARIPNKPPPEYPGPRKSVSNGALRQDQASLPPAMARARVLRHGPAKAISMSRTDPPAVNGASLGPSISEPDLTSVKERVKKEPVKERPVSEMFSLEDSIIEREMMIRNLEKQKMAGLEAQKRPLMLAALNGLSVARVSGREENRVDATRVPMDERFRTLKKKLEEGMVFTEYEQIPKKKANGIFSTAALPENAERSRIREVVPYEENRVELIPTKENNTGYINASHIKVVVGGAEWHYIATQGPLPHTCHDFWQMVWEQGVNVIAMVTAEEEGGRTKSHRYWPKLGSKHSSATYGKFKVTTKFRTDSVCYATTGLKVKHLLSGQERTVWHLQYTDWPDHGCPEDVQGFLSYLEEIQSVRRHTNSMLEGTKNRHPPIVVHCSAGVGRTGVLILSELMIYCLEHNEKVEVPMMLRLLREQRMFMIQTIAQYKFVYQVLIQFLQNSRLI
Chain of human Protein Tyrosine Phosphatase Non-receptor Type 9 (PTPN9), PTPN9 (gene 5780) (P43378 whole entry, looked up): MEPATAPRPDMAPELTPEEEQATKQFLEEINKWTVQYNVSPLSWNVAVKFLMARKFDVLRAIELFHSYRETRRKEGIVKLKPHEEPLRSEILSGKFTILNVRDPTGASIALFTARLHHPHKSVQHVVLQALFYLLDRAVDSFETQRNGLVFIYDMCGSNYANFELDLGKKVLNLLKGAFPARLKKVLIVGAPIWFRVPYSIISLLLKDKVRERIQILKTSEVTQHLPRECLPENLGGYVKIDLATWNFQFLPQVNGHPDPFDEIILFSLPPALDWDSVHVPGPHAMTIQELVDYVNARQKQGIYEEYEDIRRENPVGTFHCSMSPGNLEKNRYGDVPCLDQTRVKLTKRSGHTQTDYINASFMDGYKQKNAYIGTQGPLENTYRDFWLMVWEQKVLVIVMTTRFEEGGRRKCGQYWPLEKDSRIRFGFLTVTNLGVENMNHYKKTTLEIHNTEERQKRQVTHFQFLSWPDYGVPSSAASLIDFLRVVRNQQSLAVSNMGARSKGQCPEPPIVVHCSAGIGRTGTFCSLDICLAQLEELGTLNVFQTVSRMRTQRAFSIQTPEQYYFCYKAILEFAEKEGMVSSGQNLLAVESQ
Chain of human Tropomyosin Receptor Kinase A (TRKA), NTRK1 (gene 4914) (P04629 whole entry, looked up): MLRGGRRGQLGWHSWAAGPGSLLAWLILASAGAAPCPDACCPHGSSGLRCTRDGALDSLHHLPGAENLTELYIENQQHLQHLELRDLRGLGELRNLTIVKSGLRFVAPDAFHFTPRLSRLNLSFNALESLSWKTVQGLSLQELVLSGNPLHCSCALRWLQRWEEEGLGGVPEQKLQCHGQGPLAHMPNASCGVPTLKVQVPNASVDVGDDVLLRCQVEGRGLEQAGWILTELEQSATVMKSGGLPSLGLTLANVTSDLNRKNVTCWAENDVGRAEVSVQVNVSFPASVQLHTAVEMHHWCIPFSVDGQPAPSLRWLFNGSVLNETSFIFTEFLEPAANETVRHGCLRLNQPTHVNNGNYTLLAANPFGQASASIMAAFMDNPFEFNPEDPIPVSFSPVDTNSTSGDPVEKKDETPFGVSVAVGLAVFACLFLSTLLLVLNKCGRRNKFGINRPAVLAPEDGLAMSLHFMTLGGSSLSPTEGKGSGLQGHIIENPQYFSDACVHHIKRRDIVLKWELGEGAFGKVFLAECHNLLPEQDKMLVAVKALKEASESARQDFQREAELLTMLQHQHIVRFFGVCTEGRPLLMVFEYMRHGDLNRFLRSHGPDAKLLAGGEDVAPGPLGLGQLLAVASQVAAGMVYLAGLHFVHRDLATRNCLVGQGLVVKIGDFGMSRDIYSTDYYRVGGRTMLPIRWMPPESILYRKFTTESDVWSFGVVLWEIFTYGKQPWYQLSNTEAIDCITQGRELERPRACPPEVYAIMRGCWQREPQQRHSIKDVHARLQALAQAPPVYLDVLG

SMILES: CN(C)C(=O)NC1(c2ccccc2)CCN(CC[C@@]2(c3ccc(F)c(F)c3)CN(C(=O)c3ccccc3)CCO2)CC1
- outcome [1]: inactive

SMILES: O=C(NS(=O)(=O)/C=C/c1cccs1)c1ccc(F)cc1Br
- outcome [2]: inactive

SMILES: COc1ccc(OC(F)(F)F)cc1CN[C@H]1CCCN[C@H]1c1ccccc1
- outcome [3]: inactive
- outcome [4]: inactive
- outcome [5]: inactive

SMILES: CCCCOC(=O)CCCCC(=O)OCCCC
- outcome [3]: inactive

SMILES: CC(C)NCC(O)c1ccc(O)c(O)c1 (stereo not drawn)
- outcome [4]: inactive

SMILES: O=C(O)CC(O)(CC(=O)O)C(=O)O
- outcome [6]: inactive
- outcome [7]: inactive

SMILES: O=C(Oc1ccccc1)c1cccc(C(=O)Oc2ccccc2)c1
- outcome [6]: inactive

SMILES: CCCCC(CC)CO (stereo not drawn)
- outcome [8]: inactive

SMILES: CN(C)C(=O)NC1(c2ccccc2)CCN(CCC[C@]2(c3ccc(Cl)c(Cl)c3)CCCN(C(=O)c3ccccc3)C2)CC1
- outcome [5]: inactive

SMILES: CCN(CC)CCOc1ccc(C(=C(Cl)c2ccccc2)c2ccccc2)cc1
- outcome [7]: inactive
